# Experiments:
# Conditions in all cases: concentration: 1 μM, replicates: in singlicate; n = 1
# [1] = system: T1, LOK
# T1 construct: gene STK10
# [2] = system: LRRK2
# [3] = system: LTK
# [4] = system: LYN
# [5] = system: T2, LZK
# T2 construct: gene MAP3K13
# [6] = system: MAK
# [7] = system: MAP3K15
# [8] = system: MAP3K1
# [9] = system: MAP3K2
# [10] = system: MAP3K3
# [11] = system: MAP3K4
# [12] = system: MAP4K2
# [13] = system: MAP4K3
# [14] = system: MAP4K4
# [15] = system: MAP4K5
# [16] = system: MAPKAPK2
# [17] = system: MAPKAPK5
# [18] = system: MARK1
# [19] = system: MARK2
# [20] = system: MARK3
# 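Also: KINOMEscan kinase panel screen.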
Structure (SMILES),%Inh [1] [%],%Inh [2] [%],%Inh [3] [%],%Inh [4] [%],%Inh [5] [%],%Inh [6] [%],%Inh [7] [%],%Inh [8] [%],%Inh [9] [%],%Inh [10] [%],%Inh [11] [%],%Inh [12] [%],%Inh [13] [%],%Inh [14] [%],%Inh [15] [%],%Inh [16] [%],%Inh [17] [%],%Inh [18] [%],%Inh [19] [%],%Inh [20] [%]
Cn1c(=O)c(F)c(Nc2ccc(I)cc2F)c2c(=O)n(OC[C@H](O)CO)cnc21,2,0,20,14,0,0,0,0,0,4,27,0,0,0,5,0,0,0,0,7
Cc1nnc(-c2ccc(C)c(-c3ccc(C(=O)O)cc3)c2)o1 [GW608005],100,46,0,0,0,19,14,0,0,0,8,0,0,10,0,1,0,4,0,0
FC(F)(F)c1ccc(-c2ncn(CCCN3CCOCC3)c2-c2ccncc2)cc1 [SB-217780],10,0,23,3,0,29,7,12,8,0,7,0,0,0,0,12,22,9,0,3
O=C(Nc1n[nH]c2nc(-c3ccccc3)c(Cl)cc12)C1CC1 [SB-734909],21,0,0,0,0,3,60,37,14,33,5,0,15,1,9,22,0,30,0,0
CCC(=O)c1c(-c2ccccc2)c2cc(Cl)ccc2c(=O)n1Cc1cc(C(=O)NC2CC2)n(C)n1,19,3,16,0,31,32,11,9,10,12,23,0,30,0,0,8,0,13,0,0
Cc1ccccc1COc1cc(-n2cnc3cc(Cl)ccc32)sc1C(N)=O [GW813349],46,82,9,33,0,0,1,32,5,11,20,0,0,12,20,0,0,0,0,14
CCn1c(-c2nonc2N)nc2ccccc21 [SB-693162/GW549034],11,83,4,0,55,0,54,46,25,31,0,4,0,0,0,0,33,0,25,0
CCc1nc(-c2cccc(C)c2)c(-c2ccncc2)s1,0,0,0,12,0,0,0,0,0,0,0,0,0,17,0,0,0,0,11,0
CN(C)c1cc(-c2ccc3c(N)n[nH]c3c2)nc(N)n1 [GSK2219329],0,0,4,0,10,16,0,0,0,0,0,0,0,9,7,0,0,0,0,0
COc1ccc(-c2cc3c(C)nc(N)nc3n([C@H]3CC[C@H](OCCO)CC3)c2=O)cn1,9,0,9,0,0,0,0,0,0,0,4,0,30,0,0,0,0,0,1,0
CCCNC(=O)Nc1ccc(Oc2ncnc3ccn(C)c23)cc1,47,0,4,30,22,0,0,31,15,0,6,7,0,0,0,7,0,6,6,0

# Source: PMC5540273 (PLoS ONE, 2017)
